Screens deposited in PubChem BioAssay by Broad Institute.
The sample as a whole holds a higher share of hits than the screen did.
Tgondii IFNg: T. gondii growth inhibition with IFN-gamma, primary screen, cell-based; 69,000 tested, 3.8% active; Toxoplasma gondii growth in IFN-gamma-treated host cells; hits give low values; activity change, negative = inhibition, % (no concentration beside the values); in the data active = activity change below about -70%, passing the limit was not always enough;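 also: host cells are HeLa cells infected with Toxoplasma gondii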
* marks the source's active call; other numbers are inactive results; ! = repeats disagree.

SMILES | Tgondii IFNg
Cc1ccc(NC(=O)N2CCC3(CC2)Nc2cc(F)ccc2-n2cccc23)cc1Cl | 93
CCCNc1nc(-c2nnc(-c3cccc(C)c3)o2)nc2ccccc12 | -98*
COc1ccccc1-c1ccccc1CC1CN(S(=O)(=O)C(C)C)CCNC1=O (centres undefined) | 22
COc1ccc(CN2CCC(C(=O)NC(C)c3ccc4c(c3)OCCO4)CC2)cc1 (centres undefined) | 0
C=C1/C(=C\C=C2\CCC[C@]3(C)[C@@H]([C@H](C)CCCC(C)C)CC[C@@H]23)C[C@@H](O)C[C@@H]1O | -63
CN(C)Cc1cnc2n1CCN(C(=O)CC1CC1)CC2 | 44
COc1cc2oc(-c3ccc(O)cc3)cc(=O)c2c(OC)c1O | -82*
O=C(NCc1ccco1)C(Sc1ccccc1)c1ccccc1 (centres undefined) | -3
COc1ccc(C(=O)Nc2ccc(N3CCCC3)cc2)cc1OC | -5
COc1cccc(C(=O)Nc2ccc(-c3nc(Cn4cccn4)c(C)o3)cc2)c1 | -99*
CC(C)CC(=O)Nc1ccc(S(=O)(=O)N2CCC3(CC2)Nc2ccccc2-n2cccc23)cc1 | 1
CC1CCc2cc(F)ccc2N1C(=O)CSc1ncc(-c2ccccc2)n1C1CCCC1 (centres undefined) | -80*
COc1cc(S(=O)(=O)N(Cc2ccccc2F)C2CCCC2)ccc1-n1cnnn1 | -46
Cc1cccc(-c2noc(-c3c(O)c4cc(F)ccc4n(C)c3=O)n2)c1 | 3
COc1ccc(F)c(-c2cnc(-n3cnnc3)cc2C)c1 | -81*
Cc1ccc2c(c1)C(=O)NC1(CCN(C(=O)Cc3ccc(Cl)cc3)CC1)N2C | -24
Cc1nc(-c2cc(S(=O)(=O)N3CCC(C)CC3)c(C)s2)sc1C | 16
CCn1ncnc1CN1CCC(CNS(C)(=O)=O)C1 (centres undefined) | 80
CNCCCC1c2ccccc2C=Cc2ccccc21 | -81*!
CN1c2ccc(Cl)cc2C(=O)NC12CCN(C(=O)Nc1ccc3c(c1)OCCO3)CC2 | 100
CC(c1cccc(-c2c(-c3ccccc3)ncn2Cc2ncc[nH]2)c1)N(C)C (centres undefined) | 4
CCOC(=O)c1cc(C)nc2c1c(=O)n(Cc1nc(-c3cccc(OC)c3OC)oc1C)c(=O)n2C | 10
CN1CC[C@@H](c2c(O)cc(O)c3c(=O)cc(-c4ccccc4Cl)oc23)[C@@H]1CO | -74*
CN1[C@H]2CC[C@@H]1CN(C(=O)c1ccc(-n3cnnc3)cc1)CC2 | 3
COc1ccc(Cc2ncc3c(n2)CN(C(=O)[C@@H](O)c2ccccc2)C3)cc1 | 0
SMILES | Tgondii IFNg
Cc1cccc(C)c1NC(=O)c1nnn(Cc2nc(-c3ccc(Cl)cc3)oc2C)c1C | -122*
O=C(Nc1ccccc1CN1CCCC1)c1ccc(Cn2cnnn2)cc1 | 9
Brc1cccc(Nc2ncnc3cc4nc[nH]c4cc23)c1 | -20
O=C(c1ccccc1)N1CCn2nnc(COCc3cccnc3)c2C1 | -19
Cc1c(C(=O)N2CCC3(CCNC(=O)CC3)CC2)cnc2cc(=O)[nH]n12 | 8
COc1ccc(NC(=O)c2ccc(OC(=O)c3cccs3)cc2)cc1 | 205
Cc1ccc(-c2nc(Cn3nnc(C(=O)NCc4ccc(C(C)C)cc4)c3C)c(C)o2)cc1 | -9
COc1ccc(-c2cc(-c3ccccc3)c(-c3ccccc3)o2)cc1 | -16
COc1cc(NC(=O)c2ccc(CN3CC=CC3)cc2)cc(OC)c1 | 182
O=C1Cc2c([nH]c3ccc(Br)cc23)-c2ncccc2N1 | -7
CCOc1ccccc1NC(=O)c1nc(Nc2ccc(Cl)cc2)c2ccccc2n1 | -64
CN1Cc2c(C(=O)NC3CCCCC3)ncn2-c2ccccc2S1(=O)=O | 23
O=c1cc(N2CCOCC2)nc2c3ccccc3ccn12 | -2
COc1ccc(-c2nc3c(s2)CN(S(=O)(=O)c2cccc(Cl)c2)CC3)cc1 | 0
COc1nc(OC)nc(-c2c[nH]c3ccc(C)cc23)n1 | -87*
CC1=C(C(=O)NCCc2ccc(C)cc2)C2(CCN(S(C)(=O)=O)CC2)OC1=O | 18
NC(=O)CSc1ccc(-c2ccc3c(c2)OCCO3)nn1 | 77
O=C(NCCc1cccnc1)c1cc(-c2ccn[nH]2)n2ccccc12 | 39
CCN1CCN(C(=O)c2ccc(-c3nc(CN4CCc5ccccc54)c(C)o3)cc2)CC1 | -37
COc1cc(Br)c(CCC#N)cc1OC | 85
CC(C)c1ccc(/C=C/C(=O)O)cc1 | 1
CC(C)CCN1C2(CCN(C(=O)c3ccno3)C2)c2ccccc2S1(=O)=O (centres undefined) | 10
OCC1(CCc2ccccc2)CCN(c2nccc(N3CCC(O)C3)n2)CC1 (centres undefined) | -13
C[C@@H]1CCCCO[C@@H](CN(C)Cc2ccc(Cl)c(Cl)c2)[C@H](C)CN([C@@H](C)CO)C(=O)c2cc(NS(=O)(=O)c3cccs3)ccc2O1 | -44
CCc1nn(C)c(Cl)c1CN1CCCC(c2nn(C)c(=O)n2CC)C1 (centres undefined) | -1
CN(C)c1cc(OC2CCN(C(=O)c3c[nH]c4ccccc34)C2)ncn1 (centres undefined) | -84*
Cc1ccc(C2(O)CCN(C(=O)C3CCCCn4nnnc43)CC2)nc1 (centres undefined) | -1
